Test [1] has as its system Zika virus NS2B-NS3 protease (unlinked complex). As to the kind of experiment: Primary screen GU Rhodamine qHTS for Zika virus inhibitors: Unlinked NS2B-NS3 protease assay (AID 1347159). Further: nearly all actives have a fitted effect of over 60% in size. The gist of the method: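 Percent inhibition came from the 15-min rise in Rhodamine110 fluorescence (1.5 microM substrate, ~15% conversion), normalized to no-inhibitor and no-enzyme wells and Hill-fitted. Unlinked protease, 25 nM, pH 8.0 Tris buffer; compounds up to 114 microM, 15-min preincubation.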

For test [2], the system named is Zika virus NS2B-NS3 protease (linked construct). As to the kind of experiment: Primary screen NINDS Rhodamine qHTS for Zika virus inhibitors (AID 1347160). Further: nearly all actives have a fitted effect of over 55% in size. The gist of the method:
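Rhodamine110-peptide cleavage (1.5 µM substrate) by 25 nM linked NS2B-NS3 enzyme at pH 8.0 (Tris, Tween 20), after 15 min RT preincubation with compounds; 15-min fluorescence change normalized to controls and Hill-fitted.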

Test [3] is described as follows: qHTS to identify inhibitors of the type 1 interferon - major histocompatibility complex class I in skeletal muscle: primary screen against the NCATS Mechanism Interrogation Plate v5.0 (MIPE) Libary (AID 1347411). Further: nearly all actives have a fitted effect of over 65% in size. Put shortly:
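HLA-B HiBit myoblasts, dexamethasone-free medium + 4 ng/ml IFN-b, 24 h compound, 11-pt 1:3 from 46 uM final. Readout: Nano-Glo HiBiT lytic luminescence after 10 min lysis, RT.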

For test [4], the target named is Calcium and integrin-binding protein 1 (Homo sapiens) (UniProt Q99828). As to the kind of experiment: Confirmatory qHTS for Identification of Calcium Integrin Binding Protein 1 (CIB1) Competitor (AID 1508617). Further: nearly all actives have a fitted effect of over 65% in size. The gist of the method:
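Compounds at up to 114 uM final met 1 uM GST-tagged CIB1 for 15 min at room temperature (HEPES pH 7.4, 5 mM CaCl2). FITC-labelled alphaIIb peptide, 100 nM, added; polarization read after 15 min more.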

Inconclusive results are not listed. Active and inactive are the calls of the source. The call rests on the fitted dose curve; in most records, active means well fitted inhibition curve with a large enough effect; inconclusive means small, poorly fitted or top-dose-only effect; inactive means no such curve, though single readings can be large or run the other way.
Potency means the concentration at half of the fitted maximal effect.

Sequence of Calcium and integrin-binding protein 1 (Homo sapiens) (Q99828 whole entry, looked up): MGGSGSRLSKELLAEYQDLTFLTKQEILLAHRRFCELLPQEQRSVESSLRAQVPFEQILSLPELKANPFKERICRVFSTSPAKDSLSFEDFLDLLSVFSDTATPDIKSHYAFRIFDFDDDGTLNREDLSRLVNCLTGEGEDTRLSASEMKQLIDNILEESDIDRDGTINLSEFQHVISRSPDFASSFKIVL

In the case of `Cc1ccc(CN2CCNCC2)cc1NC(=O)CNc1ccc(F)c(F)c1`, the Potency result in test [1], in test [2] and in test [3] was “inactive” throughout.
On to `COC(=O)c1ccc2c(C(=Nc3ccc(N(C)C(=O)CN4CCN(C)CC4)cc3)c3ccccc3)c(O)[nH]c2c1`, for which the Potency entry in test [1] and in test [2] was “inactive” in each case. In test [3], the Potency was 16.5 µM (active).
Consider `O=C1CCC[C@@H]2[C@H]3CCC[N+]4([O-])CCC[C@@H](CN12)[C@@H]34` (some centres not stated), for which the Potency result in test [1], in test [2] and in test [3] was “inactive” in each case.
For `NC(=O)c1c(OCc2c(F)cc(Br)cc2F)nsc1NC(=O)NCCCCN1CCCC1`, the Potency entry in test [1] and in test [2] was “inactive” each time. Also, the Potency in test [3] is 33 µM (active).
On to `CCN(CC)CCNC(=O)c1ccc2nc(-c3ccccc3)c(-c3ccc(CN4CCC(n5c(=O)[nH]c6ccccc65)CC4)cc3)nc2c1`, for which the Potency entry in test [1] and in test [2] was “inactive” in each case. Also, the Potency in test [3] was 6.58 µM (active).
For the compound `C[C@@H]1COC(Nc2ccc3ncnc(Nc4ccc(OCc5nccs5)c(Cl)c4)c3c2)=N1`, the Potency entry in test [1] and in test [2] was “inactive” each time. Besides, the Potency in test [3] is 16.5 µM (active).
As to `CC(C)CC(=O)Nc1n[nH]c2c1CN(C(=O)C1CCN(C)CC1)C2(C)C`, the Potency entry in test [1] and in test [2] was “inactive” each time. In addition, the Potency in test [3] is 1.04 µM (active).
As to `Fc1cc(-c2cccc3ncc(-c4cnn(C5CCNCC5)c4)nc23)cc(F)c1CN1CCOCC1`, the Potency entry in test [1] and in test [2] was “inactive” in each case. Besides, the Potency in test [3] is 11.7 µM (active).
For the compound `Nc1ncnc2c1c(-c1cnc3[nH]ccc3c1)nn2C1CCCC1`, the Potency entry in test [1] and in test [2] was “inactive” throughout. Besides, the Potency in test [3] was 0.829 µM (active).
As to `COc1ccc2c(c1)CC[C@@H](CN(C)CC(=O)O)[C@H]2c1ccccc1`, the Potency entry in test [1], in test [2] and in test [3] was “inactive” in each case.
Consider `Nc1ccccc1NC(=O)c1ccc(CNc2nccc(-c3cccnc3)n2)cc1`, for which the Potency entry in test [1] and in test [2] was “inactive” in each case. For the same compound, the Potency in test [3] was 7.39 µM (active).
Take `COc1cccc(Nc2c(C(N)=O)cnc3c(C)cc(S(=O)(=O)c4cccc(C(=O)N(C)C)c4)cc23)c1`: the Potency entry in test [1], in test [2] and in test [3] was “inactive” throughout.
Regarding `COc1ccc(C(=O)CC2(O)C(=O)Nc3c(Cl)ccc(Cl)c32)cc1` (configuration not stated), the Potency result in test [1], in test [2] and in test [3] was “inactive” each time.
Take `Cc1cn2cc(C(=O)N(C)CCO)cc(N[C@@H]3CCOc4cccc(C)c43)c2n1`: the Potency entry in test [1], in test [2] and in test [3] was “inactive” throughout.
For `Nc1cccc(-c2cc3c(Oc4cccc(O)c4)ncnc3[nH]2)c1`, the Potency entry in test [1] and in test [2] was “inactive” each time. Further, in test [3], the Potency is 13.1 µM (active).
As to `C=CC(=O)Nc1cccc(Oc2nc(Nc3ccc(N4CCN(C)CC4)cc3)ncc2Cl)c1`, the Potency result in test [1] and in test [2] was “inactive” throughout. Besides, the Potency in test [3] was 16.5 µM (active).
Take `COc1cc2nccc(Oc3ccc(NC(=O)C4(C(=O)Nc5ccc(F)cc5)CC4)cc3)c2cc1OC`: the Potency result in test [1] and in test [2] was “inactive” throughout. The Potency in test [3] was 8.29 µM (active).
Consider `CC(C)c1cnn2c(NCc3ccccc3)cc(N[C@@H](CO)[C@H](O)CO)nc12`, for which the Potency entry in test [1] and in test [2] was “inactive” in each case. In test [3], the Potency is 0.186 µM (active).
As for `CC(C)c1nn(-c2c(Cl)cccc2Cl)c2nc(Cc3ccc(OCCO)cc3)[nH]c(=O)c12`, the Potency entry in test [1] and in test [2] was “inactive” each time. In addition, the Potency in test [3] is 0.0294 µM (active).
With `CNC(=O)c1ccc(N2C(=S)N(c3cnc(C#N)c(C(F)(F)F)c3)C(=O)C23CCC3)cc1F`, the Potency result in test [1], in test [2] and in test [3] was “inactive” in each case.
For the compound `c1nc2nc(Nc3ccc(N4CCOCC4)cc3)nc(NC3CCCCC3)c2[nH]1`, the Potency entry in test [1] and in test [2] was “inactive” each time. Further, in test [3], the Potency was 2.94 µM (active).
With `CC[C@@H]1C(=O)N(C)c2cnc(Nc3ccc(C(=O)NC4CCC(N5CCN(CC6CC6)CC5)CC4)cc3OC)nc2N1C(C)C` (some centres not stated), the Potency result in test [1] and in test [2] was “inactive” in each case. For the same compound, in test [3], the Potency is 6.58 µM (active).
For `COc1cccc2c(NCc3ccccc3)nc(-n3c(N)nc4ccccc43)nc12`, the Potency result in test [2] was “inactive”.
Consider `COC(=O)Nc1ccc(-c2nc(N3CCOCC3)c3cnn(C4CCN(Cc5cccnc5)CC4)c3n2)cc1`, for which the Potency entry in test [2] was “inactive”.
On to `CC(C)c1cc(C(=O)N2Cc3ccc(CN4CCN(C)CC4)cc3C2)c(O)cc1O`, for which, in test [2], the Potency result is “inactive”.
As to `Cn1c2ccccc2c2c3c(c4c5ccccc5n(CCC#N)c4c21)CNC3=O`, the Potency entry in test [2] is “inactive”.
Take `COc1cc(C)c(Sc2cnc(NC(=O)c3ccc(CNC(C)C(C)C)cc3)s2)cc1C(=O)N1CCN(C(C)=O)CC1` (configuration not stated): the Potency result in test [2] was “inactive”.
`COc1ccc(-c2cc3c(C)nc(N)nc3n(C3CCC(OCCO)CC3)c2=O)cn1` (configuration not stated): the Potency entry in test [2] was “inactive”.
`O=C(CCCCCCNC(=O)c1cnc(N(c2ccccc2)c2ccccc2)nc1)NO`: the Potency entry in test [2] is “inactive”.
For the compound `Nc1nc(Nc2ccc(S(N)(=O)=O)cc2)nn1C(=O)c1c(F)cccc1F`, the Potency entry in test [1] and in test [2] was “inactive” throughout. The Potency in test [3] was 4.15 µM (active).
`O=C(Nc1cn[nH]c1-c1nc2ccc(CN3CCOCC3)cc2[nH]1)NC1CC1`: the Potency result in test [1] and in test [2] was “inactive” in each case. The Potency in test [3] is 3.3 µM (active).
Take `Cc1cc(Nc2cc(N3CCN(C)CC3)nc(Sc3ccc(NC(=O)C4CC4)cc3)n2)n[nH]1`: the Potency result in test [1], in test [2] and in test [3] was “inactive” throughout.
Regarding `N#CCNC(=O)c1ccc(-c2ccnc(Nc3ccc(N4CCOCC4)cc3)n2)cc1`, the Potency result in test [1] and in test [2] was “inactive” in each case. Besides, the Potency in test [3] was 11.7 µM (active).
`Cc1coc2c1C(=O)C(=O)c1c-2ccc2c1CCCC2(C)C`: the Potency in test [1] is 22.4 µM (active); in test [2] it was 14.1 µM (active); in test [4] it was 39.8 µM (active).
Regarding `Cc1c(CN2CCN(S(C)(=O)=O)CC2)sc2c(N3CCOCC3)nc(-c3cnc(N)nc3)nc12`, the Potency result in test [2] is “inactive”.
On the same count and under the same terms, as for `Nc1nccc(Oc2ccc(NC(=O)c3c[nH]cc(-c4ccc(F)cc4)c3=O)cc2F)c1Cl`, the entry is “inactive”.
For the compound `Cc1cnc(-c2cnc(NCCNc3ccc(C#N)cn3)nc2-c2ccc(Cl)cc2Cl)[nH]1`, the Potency entry in test [2] was “inactive”.
Regarding `NC1(Cc2ccc(Cl)cc2)CCN(c2ncnc3[nH]ccc23)CC1`, the Potency result in test [2] is “inactive”.

The record behind these values is PubChem BioAssay (NCATS).
